From PubChem BioAssay (NCI)
The panel holds about 79,000 compounds, 15% with a hit somewhere; the sample as a whole holds those more often. Values without a mark were called inactive. The source made the active and inactive calls. Cut-off read from the data, not from the text of the source: active = growth inhibition above about 70%; inactive = the rest. Residues, ends and D or L forms follow the SMILES beside them. *: point of attachment. Fmoc = O=C(OCC1c2ccccc2-c2ccccc21)*; Boc = CC(C)(C)OC(=O)*

Assay: NCI Yeast Anticancer Drug Screen. Data for the mgt1 strain (AID 153)
Details: S. cerevisiae mgt1 mutant growth inhibition; at 100.0 µM; stronger effect = higher value
Procedure, shortened: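 Read-out: yeast growth inhibition vs vehicle control. Strain mgt1, drawn from a panel altered in DNA damage repair or cell cycle control.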

First: CC(C)C(=O)CC(Sc1ccc(N)cc1)c1ccccc1 (configuration not stated)
Second: N#CCC(=O)N/N=C(\c1ccccc1)C(c1ccccc1)C1(O)C(=O)Nc2c(Cl)ccc(Cl)c21 (configuration not stated)
The growth inhibition of the first is higher: 58% for the first, 19% for the second.

First: CN(C)CCNCCCNc1c2ccccc2nc2cccc([N+](=O)[O-])c12
Second: CCN(CC)CCCNc1ccc([N+](=O)[O-])c2nc3ccc(OC)cc3c(NCCCN(CC)CC)c12
The growth inhibition of the first is higher: 58% for the first, 1% for the second.

First: O=[N+]([O-])c1ccc(/C=C\c2ccc3c(c2)OCO3)c([N+](=O)[O-])c1
Second: COc1ccc(C(C)c2cc3c(cc2OCC(C)=O)OCO3)cc1 (configuration not stated)
The growth inhibition of the first is lower: 17% for the first, 42% for the second.

First: Cc1oc2ccccc2c(=O)c1Cn1nnc2ccccc21
Second: CCS(=O)(=O)Nc1ccc(Nc2c3ccccc3nc3ccccc23)c(OC)c1
The growth inhibition of the first is lower: 26% for the first, 64% for the second.

Going from `CC1(C)OC(=O)C(=Cc2ccc([N+](=O)[O-])s2)C(=O)O1` to `COc1cc([N+](=O)[O-])c2ncccc2c1Br`, the growth inhibition falls from 50% to -4%.

Going from `COc1cccc(/C=C2\S/C(=N/Nc3nc(-c4ccc([N+](=O)[O-])cc4)cs3)NC2=O)c1O` to `O=[N+]([O-])c1ccc2nc(=S)[nH]n2c1`, the growth inhibition falls from 56% to 1%.

Compared with `CCCNC(=O)OCc1c(COC(=O)NCCC)c(-c2ccc(Cl)c(Cl)c2)n2c1CCC2`, `CCN(CC)CCC(=O)Nc1ccc2sc3ccccc3c(=O)c2n1` is lower in growth inhibition: 50% for the first, 3% for the second.

First: O=C(NO)c1coc2ccccc2c1=O
Second: O=S(=O)(c1ccccc1)N1CN2CN(C1)CN(S(=O)(=O)c1ccccc1)C2
The growth inhibition of the first is higher: 9% for the first, 6% for the second.

In the case of `OC1(c2ccccc2)C2CC=CC2C1(c1ccccc1)c1ccccc1` (configuration not stated), the growth inhibition is reported as 16%.

For `CC(C)OP(=O)(OC(C)C)/C(Cl)=N/Nc1ccc([N+](=O)[O-])cc1`, the growth inhibition was 94% (active).
With `O=[N+]([O-])c1cc(Cl)ccc1S(=O)(=O)c1ccc(Cl)cc1[N+](=O)[O-]` the growth inhibition was 78% (active).
With `CCCCCCNCCCNc1c2cc(OC)ccc2nc2cccc([N+](=O)[O-])c12` the growth inhibition was 98% (active).
In the case of `CCC[CH2][Ge]([CH2]CCC)([CH2]CCC)[O]C(=O)C(O)c1ccccc1` (configuration not stated), the growth inhibition is reported as 99% (active).
In the case of `COc1ccc(-c2cc(-c3cc(C)cc(Cl)c3O)nc3[nH]c(=S)[nH]c(=S)c23)cc1`, the growth inhibition is reported as 94% (active).
In the case of `O=C1c2ccccc2N2OC3(N4CCCC4)CCCCC3C12c1ccccc1` (configuration not stated), the growth inhibition is reported as 98% (active).
With `CC(C)OC(=O)NNc1cc(Cl)ccc1Cl` the growth inhibition was 88% (active).
In the case of `OC(Cc1cccc2ccccc12)CN1CCC(c2ccccc2)CC1` (configuration not stated), the growth inhibition is reported as 99% (active).
In the case of `C1=CCN([B-](c2ccccc2)[C+]2CCCCC2)C=C1`, the growth inhibition is reported as 99% (active).
For `O=[N+]([O-])c1cc[n+]([O-])c(Cl)c1`, the growth inhibition was 99% (active).
For `CC1(C)CC(=O)C(C(=O)Nc2cccs2)=C(O)C1`, the growth inhibition was 98% (active).
For `CC1=NN(C(=O)c2ccccc2O)C(=O)/C1=C/c1ccco1`, the growth inhibition was 96% (active).
With `O=C1C=C(Br)C(=O)c2ccccc21` the growth inhibition was 99% (active).
For `C[N+](C)([O-])CCCNc1c2ccccc2nc2cccc([N+](=O)[O-])c12`, the growth inhibition was 93% (active).
For `Cc1cccc2c(NCCCN(C)C)c3c([N+](=O)[O-])ccc(C)c3nc12`, the growth inhibition was 98% (active).
With `C[n+]1c(-c2ccc(/C=N/NC(=O)c3ccc(C(=O)N/N=C/c4ccc(-c5cn6ccccc6[n+]5C)cc4)cc3)cc2)cn2ccccc21` the growth inhibition was 71% (active).
For `O=C(c1ccccc1)[C@H]1Nc2ccc(Cl)cc2[C@H]2OCCC[C@@H]12`, the growth inhibition was 88% (active).
With `O=S(=O)(c1cccc(C(F)(F)F)c1)N1c2ccccc2-n2cccc2C1c1cccnc1` (configuration not stated) the growth inhibition was 92% (active).
In the case of `CC(C)(C)OC(=O)NCCCCC(NC(=O)C(Cc1c[nH]c2ccccc12)NC(=O)OCC1c2ccccc2-c2ccccc21)C(=O)O` (configuration not stated) (Fmoc-Trp-Lys(Boc)-OH; configuration not given here), the growth inhibition is reported as 75% (active).

Assay: NCI Yeast Anticancer Drug Screen. Data for the rad50 strain (AID 155);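 note: 0% = growth of vehicle-only cultures of the same strain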
Details: S. cerevisiae rad50 strain growth inhibition; at 1.2 µM; stronger effect = higher value
Procedure, shortened: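 Compounds were tested on a yeast strain with an engineered DNA damage repair alteration; the reported value is growth inhibition normalised to vehicle treatment.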

Compared with `CC(C)C(=O)CC(Sc1ccc(N)cc1)c1ccccc1` (configuration not stated), `N#CCC(=O)N/N=C(\c1ccccc1)C(c1ccccc1)C1(O)C(=O)Nc2c(Cl)ccc(Cl)c21` (configuration not stated) is higher in growth inhibition: -1% for the first, 5% for the second.

First: CC(C)OP(=O)(OC(C)C)/C(Cl)=N/Nc1ccc([N+](=O)[O-])cc1
Second: COc1cccc(/C=C2\S/C(=N/Nc3nc(-c4ccc([N+](=O)[O-])cc4)cs3)NC2=O)c1O
The growth inhibition of the first is lower: -10% for the first, 2% for the second.

Going from `O=[N+]([O-])c1cc(Cl)ccc1S(=O)(=O)c1ccc(Cl)cc1[N+](=O)[O-]` to `O=[N+]([O-])c1ccc(/C=C\c2ccc3c(c2)OCO3)c([N+](=O)[O-])c1`, the growth inhibition rises from -31% to 3%.

Going from `CCCCCCNCCCNc1c2cc(OC)ccc2nc2cccc([N+](=O)[O-])c12` to `CN(C)CCNCCCNc1c2ccccc2nc2cccc([N+](=O)[O-])c12`, the growth inhibition rises from 5% to 9%.

First: CCC[CH2][Ge]([CH2]CCC)([CH2]CCC)[O]C(=O)C(O)c1ccccc1 (configuration not stated)
Second: CCN(CC)CCCNc1ccc([N+](=O)[O-])c2nc3ccc(OC)cc3c(NCCCN(CC)CC)c12
The growth inhibition of the first is higher: 3% for the first, -2% for the second.

Going from `COc1ccc(-c2cc(-c3cc(C)cc(Cl)c3O)nc3[nH]c(=S)[nH]c(=S)c23)cc1` to `COc1ccc(C(C)c2cc3c(cc2OCC(C)=O)OCO3)cc1` (configuration not stated), the growth inhibition falls from 3% to 2%.

First: O=C1c2ccccc2N2OC3(N4CCCC4)CCCCC3C12c1ccccc1 (configuration not stated)
Second: OC(Cc1cccc2ccccc12)CN1CCC(c2ccccc2)CC1 (configuration not stated)
The growth inhibition of the first is lower: 5% for the first, 6% for the second.

Going from `CC(C)OC(=O)NNc1cc(Cl)ccc1Cl` to `CCCNC(=O)OCc1c(COC(=O)NCCC)c(-c2ccc(Cl)c(Cl)c2)n2c1CCC2`, the growth inhibition falls from -3% to -39%.

First: Cc1oc2ccccc2c(=O)c1Cn1nnc2ccccc21
Second: CCS(=O)(=O)Nc1ccc(Nc2c3ccccc3nc3ccccc23)c(OC)c1
The growth inhibition of the first is lower: -3% for the first, 51% for the second.

First: CC1(C)OC(=O)C(=Cc2ccc([N+](=O)[O-])s2)C(=O)O1
Second: CC1=NN(C(=O)c2ccccc2O)C(=O)/C1=C/c1ccco1
The growth inhibition of the first is lower: -9% for the first, -3% for the second.

Compared with `C1=CCN([B-](c2ccccc2)[C+]2CCCCC2)C=C1`, `O=S(=O)(c1ccccc1)N1CN2CN(C1)CN(S(=O)(=O)c1ccccc1)C2` is lower in growth inhibition: -3% for the first, -4% for the second.

Compared with `O=[N+]([O-])c1cc[n+]([O-])c(Cl)c1`, `O=[N+]([O-])c1ccc2nc(=S)[nH]n2c1` is lower in growth inhibition: 1% for the first, -4% for the second.

Going from `CC1(C)CC(=O)C(C(=O)Nc2cccs2)=C(O)C1` to `O=C(NO)c1coc2ccccc2c1=O`, the growth inhibition falls from 14% to 5%.

Compared with `O=C1C=C(Br)C(=O)c2ccccc21`, `COc1cc([N+](=O)[O-])c2ncccc2c1Br` is higher in growth inhibition: 9% for the first, 15% for the second.

Going from `C[N+](C)([O-])CCCNc1c2ccccc2nc2cccc([N+](=O)[O-])c12` to `Cc1cccc2c(NCCCN(C)C)c3c([N+](=O)[O-])ccc(C)c3nc12`, the growth inhibition rises from 31% to 54%.

Going from `OC1(c2ccccc2)C2CC=CC2C1(c1ccccc1)c1ccccc1` (configuration not stated) to `O=S(=O)(c1cccc(C(F)(F)F)c1)N1c2ccccc2-n2cccc2C1c1cccnc1` (configuration not stated), the growth inhibition falls from -2% to -15%.

Going from `C[n+]1c(-c2ccc(/C=N/NC(=O)c3ccc(C(=O)N/N=C/c4ccc(-c5cn6ccccc6[n+]5C)cc4)cc3)cc2)cn2ccccc21` to `CC(C)(C)OC(=O)NCCCCC(NC(=O)C(Cc1c[nH]c2ccccc12)NC(=O)OCC1c2ccccc2-c2ccccc21)C(=O)O` (configuration not stated) (Fmoc-Trp-Lys(Boc)-OH; configuration not given here), the growth inhibition falls from 6% to -3%.

Compared with `CCN(CC)CCC(=O)Nc1ccc2sc3ccccc3c(=O)c2n1`, `O=C(c1ccccc1)[C@H]1Nc2ccc(Cl)cc2[C@H]2OCCC[C@@H]12` is lower in growth inhibition: 21% for the first, -2% for the second.
